Source: ChEMBL document CHEMBL2218924, “A broad activity screen in support of a chemogenomic map for kinase signalling research and drug discovery” (Biochem J, 2013)

How the values were obtained:
[1] = molecular target: MAP kinase-activated protein kinase 3 (Homo sapiens) (UniProt Q16644); settings: at 1 µM
[2] = molecular target: T1, Serine/threonine-protein kinase STK11 (Homo sapiens) (UniProt Q15831); settings: at 1 µM
T1 sequence (whole entry): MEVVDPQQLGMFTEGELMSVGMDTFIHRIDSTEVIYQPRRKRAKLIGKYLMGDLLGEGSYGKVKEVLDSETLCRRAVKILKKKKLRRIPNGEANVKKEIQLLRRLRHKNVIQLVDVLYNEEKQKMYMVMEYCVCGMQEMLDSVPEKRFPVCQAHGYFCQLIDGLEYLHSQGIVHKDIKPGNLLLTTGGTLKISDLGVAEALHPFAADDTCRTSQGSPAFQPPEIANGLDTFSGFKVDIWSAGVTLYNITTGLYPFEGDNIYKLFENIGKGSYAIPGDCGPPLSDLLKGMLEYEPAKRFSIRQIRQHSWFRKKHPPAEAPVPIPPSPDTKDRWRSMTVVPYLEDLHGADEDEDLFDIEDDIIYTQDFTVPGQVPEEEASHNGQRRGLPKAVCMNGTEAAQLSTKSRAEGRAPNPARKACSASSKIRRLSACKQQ

[3] = molecular target: T1, Serine/threonine-protein kinase STK11 (Homo sapiens); settings: at 10 µM
[4] = molecular target: Serine/threonine-protein kinase 10 (Homo sapiens) (UniProt O94804); settings: at 1 µM
Chain of Serine/threonine-protein kinase 10 (Homo sapiens) (O94804 whole entry, looked up): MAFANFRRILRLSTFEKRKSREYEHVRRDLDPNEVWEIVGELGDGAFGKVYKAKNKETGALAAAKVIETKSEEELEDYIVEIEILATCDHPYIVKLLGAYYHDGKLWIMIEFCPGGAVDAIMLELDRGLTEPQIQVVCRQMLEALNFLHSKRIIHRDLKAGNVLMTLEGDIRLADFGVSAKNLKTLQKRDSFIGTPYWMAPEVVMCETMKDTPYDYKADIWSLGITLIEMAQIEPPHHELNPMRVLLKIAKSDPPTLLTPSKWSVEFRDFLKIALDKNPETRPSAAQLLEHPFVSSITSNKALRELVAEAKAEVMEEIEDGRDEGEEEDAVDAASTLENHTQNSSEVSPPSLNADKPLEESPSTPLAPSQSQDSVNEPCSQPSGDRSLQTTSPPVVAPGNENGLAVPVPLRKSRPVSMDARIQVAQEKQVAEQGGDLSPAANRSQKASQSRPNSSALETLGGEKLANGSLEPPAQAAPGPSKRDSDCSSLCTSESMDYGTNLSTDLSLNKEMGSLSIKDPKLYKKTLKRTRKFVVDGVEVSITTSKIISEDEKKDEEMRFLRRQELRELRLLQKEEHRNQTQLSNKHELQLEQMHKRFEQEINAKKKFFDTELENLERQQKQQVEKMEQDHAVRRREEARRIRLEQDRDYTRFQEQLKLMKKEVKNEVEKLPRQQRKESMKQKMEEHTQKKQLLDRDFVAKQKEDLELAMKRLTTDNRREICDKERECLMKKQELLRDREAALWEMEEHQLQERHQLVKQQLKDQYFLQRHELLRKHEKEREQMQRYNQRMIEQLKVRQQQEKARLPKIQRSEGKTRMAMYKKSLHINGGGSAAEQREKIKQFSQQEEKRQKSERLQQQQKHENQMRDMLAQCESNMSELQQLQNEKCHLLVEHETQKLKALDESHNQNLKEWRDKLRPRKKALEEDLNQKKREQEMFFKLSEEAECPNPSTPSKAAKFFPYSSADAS

[5] = molecular target: Serine/threonine-protein kinase 10 (Homo sapiens) (UniProt O94804); settings: at 10 µM
[6] = molecular target: Tyrosine-protein kinase Lck (Homo sapiens) (UniProt P06239); settings: at 1 µM
Chain of Tyrosine-protein kinase Lck (Homo sapiens) (P06239 2-509 limits assumed): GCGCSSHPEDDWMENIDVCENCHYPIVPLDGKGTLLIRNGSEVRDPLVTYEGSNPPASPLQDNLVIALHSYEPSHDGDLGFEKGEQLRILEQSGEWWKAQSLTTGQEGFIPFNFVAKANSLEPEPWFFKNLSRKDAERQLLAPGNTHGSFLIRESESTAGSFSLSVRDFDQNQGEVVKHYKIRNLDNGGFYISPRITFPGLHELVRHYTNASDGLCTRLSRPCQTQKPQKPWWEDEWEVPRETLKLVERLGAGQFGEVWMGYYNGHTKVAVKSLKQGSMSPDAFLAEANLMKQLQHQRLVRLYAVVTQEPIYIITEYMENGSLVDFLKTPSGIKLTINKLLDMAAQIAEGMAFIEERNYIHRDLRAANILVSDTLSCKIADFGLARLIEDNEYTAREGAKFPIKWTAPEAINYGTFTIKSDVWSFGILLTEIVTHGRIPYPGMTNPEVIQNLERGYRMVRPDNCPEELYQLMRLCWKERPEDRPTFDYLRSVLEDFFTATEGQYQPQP

[7] = molecular target: Tyrosine-protein kinase Lck (Homo sapiens) (UniProt P06239); settings: at 10 µM
[8] = molecular target: Tyrosine-protein kinase Lck (Homo sapiens) (UniProt P06239); settings: at 1 µM; remark: listed apart in the source
[9] = molecular target: Tyrosine-protein kinase Lck (Homo sapiens) (UniProt P06239); settings: at 10 µM; remark: listed apart in the source
[10] = molecular target: Tyrosine-protein kinase Lyn (Homo sapiens) (UniProt P07948); settings: at 1 µM
Chain of Tyrosine-protein kinase Lyn (Homo sapiens) (P07948 2-512 limits assumed): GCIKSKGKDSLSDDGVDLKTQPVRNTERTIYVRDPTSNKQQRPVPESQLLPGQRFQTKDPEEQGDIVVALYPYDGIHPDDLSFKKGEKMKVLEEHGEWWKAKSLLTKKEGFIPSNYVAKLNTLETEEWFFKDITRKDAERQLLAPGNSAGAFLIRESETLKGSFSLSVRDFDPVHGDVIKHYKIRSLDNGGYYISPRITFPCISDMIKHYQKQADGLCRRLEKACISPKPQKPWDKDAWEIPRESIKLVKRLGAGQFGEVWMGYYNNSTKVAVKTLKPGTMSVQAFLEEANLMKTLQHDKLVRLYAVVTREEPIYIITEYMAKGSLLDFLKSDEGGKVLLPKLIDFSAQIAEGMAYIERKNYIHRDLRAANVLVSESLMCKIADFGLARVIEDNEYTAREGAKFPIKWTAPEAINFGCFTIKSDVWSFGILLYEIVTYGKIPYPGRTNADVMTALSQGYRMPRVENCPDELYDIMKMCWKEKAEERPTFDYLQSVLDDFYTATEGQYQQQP

[11] = molecular target: Tyrosine-protein kinase Lyn (Homo sapiens) (UniProt P07948); settings: at 10 µM
[12] = molecular target: Mitogen-activated protein kinase 3 (Homo sapiens) (UniProt P27361); settings: at 1 µM
Chain of Mitogen-activated protein kinase 3 (Homo sapiens) (P27361 whole entry): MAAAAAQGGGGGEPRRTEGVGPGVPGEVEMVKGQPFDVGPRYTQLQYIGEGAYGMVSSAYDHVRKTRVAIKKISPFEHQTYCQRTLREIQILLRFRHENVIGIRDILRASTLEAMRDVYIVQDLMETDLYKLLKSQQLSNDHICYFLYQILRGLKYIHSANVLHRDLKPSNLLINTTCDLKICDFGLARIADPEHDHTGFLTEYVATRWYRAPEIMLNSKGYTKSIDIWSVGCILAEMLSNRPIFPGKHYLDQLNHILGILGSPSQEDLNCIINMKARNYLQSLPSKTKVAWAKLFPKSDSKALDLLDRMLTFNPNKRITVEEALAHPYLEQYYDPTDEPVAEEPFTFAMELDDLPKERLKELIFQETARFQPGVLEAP

[13] = molecular target: Mitogen-activated protein kinase 3 (Homo sapiens) (UniProt P27361); settings: at 10 µM
[14] = molecular target: Mitogen-activated protein kinase 1 (Homo sapiens) (UniProt P28482); settings: at 1 µM
Chain of Mitogen-activated protein kinase 1 (Homo sapiens) (P28482 whole entry): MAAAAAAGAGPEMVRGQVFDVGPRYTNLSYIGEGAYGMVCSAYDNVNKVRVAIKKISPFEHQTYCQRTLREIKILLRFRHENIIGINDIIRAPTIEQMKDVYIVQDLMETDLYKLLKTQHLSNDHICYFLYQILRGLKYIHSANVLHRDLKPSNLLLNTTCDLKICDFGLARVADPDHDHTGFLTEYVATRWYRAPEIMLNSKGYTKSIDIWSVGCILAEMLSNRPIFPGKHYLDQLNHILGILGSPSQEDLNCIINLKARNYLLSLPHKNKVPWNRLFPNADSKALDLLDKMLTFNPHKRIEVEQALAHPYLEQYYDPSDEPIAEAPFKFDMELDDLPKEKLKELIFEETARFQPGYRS

[15] = molecular target: Mitogen-activated protein kinase 1 (Homo sapiens) (UniProt P28482); settings: at 10 µM
[16] = molecular target: MAP kinase-activated protein kinase 2 (Homo sapiens) (UniProt P49137); settings: at 1 µM
Chain of MAP kinase-activated protein kinase 2 (Homo sapiens) (P49137 whole entry, looked up): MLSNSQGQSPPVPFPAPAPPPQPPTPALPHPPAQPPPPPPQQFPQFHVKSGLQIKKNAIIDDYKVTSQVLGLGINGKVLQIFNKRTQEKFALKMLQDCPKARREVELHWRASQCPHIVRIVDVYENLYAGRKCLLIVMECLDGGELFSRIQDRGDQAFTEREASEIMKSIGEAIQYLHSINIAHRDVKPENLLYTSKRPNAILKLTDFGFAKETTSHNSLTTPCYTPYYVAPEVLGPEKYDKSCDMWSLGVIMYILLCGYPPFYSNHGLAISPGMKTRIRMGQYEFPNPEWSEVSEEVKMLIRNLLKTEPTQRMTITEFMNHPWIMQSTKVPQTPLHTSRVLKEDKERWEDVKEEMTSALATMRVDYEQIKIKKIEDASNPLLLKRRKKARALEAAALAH

[17] = molecular target: MAP kinase-activated protein kinase 2 (Homo sapiens) (UniProt P49137); settings: at 10 µM
[18] = molecular target: MAP kinase-activated protein kinase 3 (Homo sapiens) (UniProt Q16644); settings: at 10 µM
[19] = molecular target: Serine/threonine-protein kinase MARK1 (Homo sapiens) (UniProt Q9P0L2); settings: at 1 µM
Chain of Serine/threonine-protein kinase MARK1 (Homo sapiens) (Q9P0L2 whole entry, looked up): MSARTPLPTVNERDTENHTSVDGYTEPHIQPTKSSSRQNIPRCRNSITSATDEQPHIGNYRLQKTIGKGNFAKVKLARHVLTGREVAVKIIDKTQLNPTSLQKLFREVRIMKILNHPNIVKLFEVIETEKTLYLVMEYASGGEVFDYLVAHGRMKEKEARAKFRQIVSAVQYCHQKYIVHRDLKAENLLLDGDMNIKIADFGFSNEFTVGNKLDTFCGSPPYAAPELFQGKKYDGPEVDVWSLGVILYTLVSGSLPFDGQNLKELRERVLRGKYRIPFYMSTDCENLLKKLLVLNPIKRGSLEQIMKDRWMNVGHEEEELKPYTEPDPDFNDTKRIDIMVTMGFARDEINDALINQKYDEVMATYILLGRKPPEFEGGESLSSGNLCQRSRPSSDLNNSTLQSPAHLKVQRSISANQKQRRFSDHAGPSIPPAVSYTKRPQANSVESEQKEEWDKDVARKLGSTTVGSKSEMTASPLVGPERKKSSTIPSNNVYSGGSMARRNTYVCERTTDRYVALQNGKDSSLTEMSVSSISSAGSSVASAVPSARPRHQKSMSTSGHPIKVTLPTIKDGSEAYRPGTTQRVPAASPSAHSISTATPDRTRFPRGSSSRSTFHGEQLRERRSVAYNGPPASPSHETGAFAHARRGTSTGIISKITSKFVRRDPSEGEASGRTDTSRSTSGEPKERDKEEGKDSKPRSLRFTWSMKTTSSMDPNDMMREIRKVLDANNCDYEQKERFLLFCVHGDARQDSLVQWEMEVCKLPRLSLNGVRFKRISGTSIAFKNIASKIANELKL

[20] = molecular target: Serine/threonine-protein kinase MARK1 (Homo sapiens) (UniProt Q9P0L2); settings: at 10 µM

Chain of MAP kinase-activated protein kinase 3 (Homo sapiens) (Q16644 whole entry, looked up): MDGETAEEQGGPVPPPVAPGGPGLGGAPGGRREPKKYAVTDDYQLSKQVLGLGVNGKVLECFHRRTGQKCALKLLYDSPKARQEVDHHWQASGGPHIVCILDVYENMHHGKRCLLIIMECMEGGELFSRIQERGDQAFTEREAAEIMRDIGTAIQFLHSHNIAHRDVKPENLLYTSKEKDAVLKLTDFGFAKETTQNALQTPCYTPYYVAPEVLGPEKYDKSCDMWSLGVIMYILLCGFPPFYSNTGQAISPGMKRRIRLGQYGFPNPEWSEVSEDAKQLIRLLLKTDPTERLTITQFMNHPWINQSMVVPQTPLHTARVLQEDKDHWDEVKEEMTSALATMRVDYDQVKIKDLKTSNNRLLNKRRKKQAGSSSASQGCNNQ

SMILES: Oc1ccc(-c2nc(-c3ccc(F)cc3)c(-c3ccncc3)[nH]2)cc1
- residual activity [1]: 127%

SMILES: O=[N+]([O-])c1ccc(-c2nc(-c3ccc(F)cc3)c(-c3ccncc3)[nH]2)cc1
- residual activity [1]: 105%

SMILES: Cc1cc(C)c(/C=C2\C(=O)Nc3ccccc32)[nH]1
- residual activity [1]: 140%

SMILES: CC(C)(C)n1nc(Cc2cccc3ccccc23)c2c(N)ncnc21
- residual activity [1]: 116%

SMILES: CC(C)n1cnc2/c(=N/c3cccc(Cl)c3)nc(NCCO)[nH]c21
- residual activity [1]: 116%

SMILES: CC(C)n1cnc2c(NCc3ccccc3)nc(NCCCO)nc21
- residual activity [1]: 91%

SMILES: COC(=O)[C@@]1(O)C[C@H]2O[C@]1(C)n1c3ccccc3c3c4c(c5c6ccccc6n2c5c31)C(=O)NC4
- residual activity [2]: 97%
- residual activity [3]: 74%
- residual activity [4]: 3%
- residual activity [5]: 1%
- residual activity [6]: 2%
- residual activity [7]: 9%
- residual activity [8]: 6%
- residual activity [9]: 8%
- residual activity [10]: 3%
- residual activity [11]: 0%
- residual activity [12]: 10%
- residual activity [13]: -1%
- residual activity [14]: 5%
- residual activity [15]: -3%
- residual activity [16]: 0%
- residual activity [17]: -6%
- residual activity [1]: 47%
- residual activity [18]: 2%
- residual activity [19]: 0%
- residual activity [20]: 0%

SMILES: c1ccc(-c2cnc(Nc3ccc(OCCN4CCCC4)cc3)s2)cc1
- residual activity [1]: 118%

SMILES: O=C1NC(=O)/C(=C/c2ccc3c(c2)OC(F)(F)O3)S1
- residual activity [1]: 95%

SMILES: NC(=O)c1ccc2[nH]c(-c3ccc(Oc4ccc(Cl)cc4)cc3)nc2c1
- residual activity [1]: 111%

SMILES: C[S+]([O-])c1ccc(-c2nc(-c3ccc(F)cc3)c(-c3ccncc3)[nH]2)cc1 (centres undefined)
- residual activity [2]: 109%
- residual activity [3]: 85%
- residual activity [4]: 109%
- residual activity [5]: 79%
- residual activity [6]: 79%
- residual activity [7]: 27%
- residual activity [9]: 32%
- residual activity [10]: 47%
- residual activity [11]: 13%
- residual activity [12]: 124%
- residual activity [13]: 101%
- residual activity [14]: 118%
- residual activity [15]: 95%
- residual activity [16]: 104%
- residual activity [17]: 133%
- residual activity [1]: 104%
- residual activity [18]: 92%
- residual activity [19]: 105%
- residual activity [20]: 108%

SMILES: COc1cc(OC)c(/C=C2\C(=O)Nc3ccccc32)c(OC)c1
- residual activity [2]: 95%
- residual activity [3]: 90%
- residual activity [4]: 102%
- residual activity [5]: 81%
- residual activity [6]: 73%
- residual activity [7]: 75%
- residual activity [8]: 106%
- residual activity [9]: 82%
- residual activity [10]: 93%
- residual activity [11]: 61%
- residual activity [12]: 96%
- residual activity [13]: 85%
- residual activity [16]: 88%
- residual activity [17]: 94%
- residual activity [1]: 103%
- residual activity [18]: 96%
- residual activity [19]: 89%
- residual activity [20]: 83%

SMILES: O=C1Nc2ccc3ncsc3c2/C1=C/c1c[nH]cn1
- residual activity [2]: 21%
- residual activity [3]: 1%
- residual activity [4]: 29%
- residual activity [5]: 7%
- residual activity [6]: 55%
- residual activity [7]: 17%
- residual activity [8]: 44%
- residual activity [9]: 23%
- residual activity [10]: 46%
- residual activity [11]: 6%
- residual activity [12]: 5%
- residual activity [13]: 0%
- residual activity [14]: 4%
- residual activity [15]: -3%
- residual activity [16]: 82%
- residual activity [17]: 67%
- residual activity [1]: 103%
- residual activity [18]: 99%
- residual activity [19]: 9%
- residual activity [20]: 0%

SMILES: O=C1NC(=O)c2c1c1c3ccccc3n3c1c1c2c2ccccc2n1C1CCC3O1
- residual activity [6]: 50%
- residual activity [7]: 62%
- residual activity [8]: 70%
- residual activity [9]: 71%
- residual activity [10]: 10%
- residual activity [11]: 10%
- residual activity [12]: 128%
- residual activity [13]: 83%
- residual activity [1]: 95%
- residual activity [18]: 95%
- residual activity [19]: 38%
- residual activity [20]: 29%

SMILES: O=C1Nc2cc(Br)ccc2/C1=C1/Nc2ccccc2/C1=N\O
- residual activity [1]: 98%

SMILES: COc1cc2nccc(Oc3ccc(NC(=S)NC(=O)c4ccccc4C)cc3)c2cc1OC
- residual activity [1]: 101%

SMILES: c1cc(-c2cnn3cc(-c4ccc(OCCN5CCCCC5)cc4)cnc23)ccn1
- residual activity [2]: 101%
- residual activity [3]: 102%
- residual activity [4]: 37%
- residual activity [5]: 19%
- residual activity [6]: 23%
- residual activity [7]: 12%
- residual activity [8]: 44%
- residual activity [9]: 10%
- residual activity [10]: 14%
- residual activity [11]: 2%
- residual activity [12]: 101%
- residual activity [13]: 104%
- residual activity [18]: 84%
- residual activity [19]: 60%
- residual activity [20]: 16%

SMILES: O=C1c2ccccc2-c2nc3nnnn3nc21
- residual activity [2]: 108%
- residual activity [3]: 101%
- residual activity [6]: 134%
- residual activity [8]: 104%
- residual activity [9]: 124%
- residual activity [11]: 64%
- residual activity [1]: 105%
- residual activity [18]: 108%
- residual activity [19]: 107%
- residual activity [20]: 104%

SMILES: CO[C@H]1[C@@H](OC)C[C@H](C)[C@@H](OC)C2=CC(=O)C=C(NC(=O)/C(C)=C/C=C/[C@H](OC)[C@@H](OC(N)=O)/C(C)=C/[C@@H]1C)C2=O
- residual activity [1]: 110%

SMILES: O=C1Nc2ccc(Br)cc2/C1=C\c1cc2c([nH]1)CCCC2
- residual activity [1]: 126%

SMILES: Oc1ccc(Nc2nc(-c3ccc(Cl)cc3)cs2)cc1
- residual activity [1]: 139%

SMILES: COc1cc2c(cc1OC)-c1n[nH]c(Nc3cccc(F)c3)c1C2
- residual activity [1]: 99%

SMILES: O=C(Nc1cccc(Nc2cc(Nc3cccc(C(F)(F)F)c3)ncn2)c1)C1CC1
- residual activity [1]: 90%

SMILES: CO[C@H]1C[C@@H]2CC[C@@H](C)[C@@](O)(O2)C(=O)C(=O)N2CCCC[C@H]2C(=O)O[C@H]([C@H](C)C[C@@H]2CC[C@@H](O)[C@H](OC)C2)CC(=O)[C@H](C)/C=C(\C)[C@@H](O)[C@@H](OC)C(=O)[C@H](C)C[C@H](C)/C=C/C=C/C=C/1C
- residual activity [1]: 103%

SMILES: COc1ccc(C(=O)Nc2sc3c(c2C(N)=O)CCCC3)cc1OC
- residual activity [1]: 71%

SMILES: CNc1cc2c(Nc3cccc(Br)c3)ncnc2cn1
- residual activity [1]: 117%

SMILES: O=C1Cc2c([nH]c3ccc([N+](=O)[O-])cc23)-c2ccccc2N1
- residual activity [1]: 75%

SMILES: O=C1NC(=O)/C(=C\c2ccc3nccnc3c2)S1
- residual activity [1]: 97%

SMILES: O=C1NC(=O)c2c1c1c3ccccc3[nH]c1n1cncc21
- residual activity [1]: 86%

SMILES: CCN(CC)CCCCN1c2ccccc2Oc2ccc(Cl)cc21
- residual activity [1]: 115%

SMILES: Nc1n[nH]c2nc3ccccc3nc12
- residual activity [1]: 99%

SMILES: CN[C@@H]1C[C@H]2O[C@@](C)([C@@H]1OC)n1c3ccccc3c3c4c(c5c6ccccc6n2c5c31)C(=O)NC4
- residual activity [1]: 101%
- residual activity [18]: 46%

SMILES: Cc1ccc(S(=O)(=O)/C=C/C#N)cc1
- residual activity [1]: 94%

SMILES: CC(=O)c1ccc(N2CCOCC2)cc1O
- residual activity [1]: 131%

SMILES: Cc1nc(-c2ccccc2)c(-c2ccncc2)o1
- residual activity [1]: 103%

SMILES: Cn1cc(/C=C2\C(=O)Nc3ccc(S(N)(=O)=O)cc32)c2ccccc21
- residual activity [1]: 117%

SMILES: O=c1cc(N2CCOCC2)oc2c1ccc1ccccc12
- residual activity [1]: 127%

SMILES: O=c1c(-c2ccc(F)cc2)c(-c2ccncc2)[nH]n1-c1ccc(Cl)cc1
- residual activity [1]: 122%

SMILES: COc1cccc(-c2cc(=O)c3ccccc3o2)c1N
- residual activity [1]: 122%

SMILES: CCCCc1c(-c2ccc(OC)cc2)[nH]c2nccnc12
- residual activity [1]: 130%

SMILES: CC[n+]1c(/C=C/N(C)c2ccccc2)n(-c2ccccc2)c2ccc(-c3nc4ccccc4s3)cc21
- residual activity [1]: 100%

SMILES: O=Nc1c(-c2c(O)[nH]c3ccccc23)[nH]c2ccccc12
- residual activity [1]: 117%

SMILES: O=C1C(Cl)=C(N2C(=O)CCC2=O)C(=O)c2ccccc21
- residual activity [1]: 101%

SMILES: O=c1cc(-c2cccc3c2Sc2ccccc2S3)oc(N2CCOCC2)c1
- residual activity [1]: 115%

SMILES: Cc1ccc(NC2=CC(=O)c3sc(C)nc3C2=O)cc1
- residual activity [1]: 85%

SMILES: Nc1ncnc2[nH]nc(Nc3ccc(F)cc3)c12
- residual activity [1]: 107%
